Screens as filed in PubChem BioAssay.
This is a sample that favours compounds with a hit; in the whole collection about 12% have one here.
G9a block: G9a (human) methyltransferase inhibition; 8.8% of 350,000 active; G9a H3K9 monomethylation, AlphaScreen, 2 h; Q96KQ7; AID 504332; Potency, µM (series often up to 102 µM), for the others: top-dose activity, negative = inhibition, actives largely listed as inhibitors; also: % is scaled to controls: 0 for no effect and ±100 for the full control effect; nearly all actives have a fitted effect of over 75% in size
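Methyltransferase reactions run at room temperature for 2 h (20 nM enzyme, 500 nM biotin-H3K9 peptide, 20 uM SAM) after a 15 min compound preincubation; product detected by AlphaScreen beads and anti-H3K9me1 antibody.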
HP1b binding inh: blocks HP1-beta chromodomain binding to methylated histone tails; P83916; AlphaScreen HP1-beta / biotin-H3K9me3 peptide binding; Potency, µM (top dose mostly 114 µM), for the others: at the highest dose activity change, negative = inhibition, usual class: inhibitors; 0.56% of 390,000 active; also: nearly all actives have a fitted effect of over 70% in size
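Compound inhibition of the preformed complex between 50 nM HP1-beta and 50 nM biotinylated H3K9me3 peptide was read by AlphaScreen. Buffer was PBS pH 7.4 with 0.01% Tween-20. Incubations ran 30 min at room temperature, with 10 ug/mL donor/acceptor beads.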
PLK1 PBD inh: PLK1 (human) polo-box domain binding inhibition; Plk1 PBD binding of FITC phosphopeptide, fluorescence polarization; Potency, µM, inactives show max response, negative = inhibition, actives largely listed as inhibitors; 2.8% of 360,000 active; AID 720504; also: series mostly up to about 57 µM; % is scaled to controls: 0 for no effect and ±100 for the full control effect; nearly all actives have a fitted effect of over 65% in size
Target sequence (P53350 whole entry, looked up, the tested form may be a part): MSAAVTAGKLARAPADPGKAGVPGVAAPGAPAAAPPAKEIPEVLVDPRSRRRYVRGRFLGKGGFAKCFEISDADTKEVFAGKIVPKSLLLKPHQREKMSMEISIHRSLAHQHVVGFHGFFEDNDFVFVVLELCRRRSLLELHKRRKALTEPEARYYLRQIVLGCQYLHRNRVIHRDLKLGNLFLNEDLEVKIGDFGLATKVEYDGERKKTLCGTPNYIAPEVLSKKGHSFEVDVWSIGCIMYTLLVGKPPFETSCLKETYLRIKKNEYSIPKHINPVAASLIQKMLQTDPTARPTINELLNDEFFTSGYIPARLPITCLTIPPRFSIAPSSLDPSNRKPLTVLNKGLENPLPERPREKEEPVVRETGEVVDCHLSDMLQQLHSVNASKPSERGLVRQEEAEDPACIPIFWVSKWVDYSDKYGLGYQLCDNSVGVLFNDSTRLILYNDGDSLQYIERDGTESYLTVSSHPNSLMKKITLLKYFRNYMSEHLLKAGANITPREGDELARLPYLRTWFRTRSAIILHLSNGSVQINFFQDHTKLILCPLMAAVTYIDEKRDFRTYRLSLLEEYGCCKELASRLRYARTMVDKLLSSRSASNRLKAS
JMJD2A Tudor inh: JMJD2A Tudor domain (human) inhibition | Potency, µM (series often up to 114 µM), for the others: top-dose activity change, negative = inhibition, actives largely listed as inhibitors | AlphaScreen JMJD2A-Tudor / H3K4me3 peptide binding | AID 504339 | 4.4% of 390,000 active | O75164; also: % is scaled to controls: 0 for no effect and ±100 for the full control effect; nearly all actives have a fitted effect of over 50% in size
BAZ2B inh: blocks human BAZ2B | 4.4% of 360,000 active | Potency, µM (top dose mostly 114 µM), inactives show at the top dose activity change, negative = inhibition, actives largely listed as inhibitors | Q9UIF8 | AID 504333 | AlphaScreen BAZ2B-H3K14Ac peptide displacement; also: % is scaled to controls: 0 for no effect and ±100 for the full control effect; nearly all actives have a fitted effect of over 60% in size
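In this displacement format the biotinylated H3(5-23) peptide acetylated at Lys14 serves as ligand at 50 nM, with BAZ2B at 50 nM in PBS pH 7.4 containing 0.01% Tween-20. Donor and acceptor beads are 10 ug/mL final.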
Sfp PPTase inh: Sfp phosphopantetheinyl transferase inhibition | Biochemical Sfp PPTase activity, qHTS | 3.5% of 310,000 active | Potency, µM, for the others: largest response in the series, negative = inhibition, most hits filed as inhibitors | Q9F4F7 | AID 1490;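 also: the enzyme is Sfp with the accession as filed and its product quenches rhodamine fluorescence; 0% = enzyme reaction without inhibitor and -100% = no enzyme wells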
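Compounds were incubated with enzyme (final 15 nM) for 15 min at room temperature before substrate addition started the reaction. Fluorescence at 525 nm excitation, 598 nm emission was recorded immediately and after 30 minutes.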
The depositor's hits bear a star; ? = inconclusive; / = no result shown; ! = a repeat was not active; [ ] = remark or other dose. Calls follow the shape of the dose curve; as a rule, active = well fitted curve in the direction sought with a large enough effect; inconclusive = small, poorly fitted or top-dose-only effect, or another doubt; inactive = no such curve, though single readings can be large; an effect the other way counts as inactive or inconclusive. Potency is read from the fitted curve at half-maximal effect.

SMILES	G9a block	HP1b binding inh	PLK1 PBD inh	JMJD2A Tudor inh	BAZ2B inh	Sfp PPTase inh
CCOC(=O)C1CCCN(C2CC(=O)N(c3ccc(N4C(=O)CC(N5CCCC(C(=O)OCC)C5)C4=O)cc3)C2=O)C1 (centres undefined)	32µM*	42%	-7%	-3%	50µM*	-28%
Cc1ccc(S(=O)(=O)NNC(=O)CCCCC(=O)NNS(=O)(=O)c2ccc(C)cc2)cc1	45µM*	44%	-19%	-4%	-12%	17%
CC1CCN(Cc2c(C(=O)N/N=C/c3ccc(OC(C)C)cc3)nnn2-c2nonc2N)CC1	15%	-4%	3%	-36%	9%	3%
Cc1cc(S(=O)(=O)n2ccnc2C(C)C)cc([N+](=O)[O-])c1C	8%[59 µM]	23%	/	-13%	-12%	/
O=C(COc1ccc(Cl)cc1)NNC(=O)C(=O)NC1CCCCC1	/	24%	-2%	-10%	-7%	-21%
O=C(NCc1ccc(F)cc1)c1ccc(N2CCc3ccccc32)c([N+](=O)[O-])c1	25µM*	50µM*	-13%	18µM*	7.1µM*	2%
O=C(CN1CCN(c2ccc(O)cc2)CC1)NC(c1ccccc1)c1ccccc1	7.9µM*	?	-19%	50µM*	?	10µM*
CC(C)(C)OC(=O)NCCCCCNC(=O)c1[nH]cnc1C(=O)Nc1cccc(Cl)c1	-2%[0.501 µM]	34%	-6%	-20%	12%	/
CC(C)OCC(O)CCc1n[nH]c(=S)n1-c1ccccc1 (centres undefined)	3.5µM*	28%	-13%	6.3µM*	12%	79µM*
CCC1CCCCN1CCCNC(=O)C1CCCN(S(=O)(=O)N2CC(C)CC(C)C2)C1 (centres undefined)	-7%	27%	-11%	-21%	24%[57.1 µM]	7%
O=C(Nc1c(Cl)cc([N+](=O)[O-])cc1Cl)c1cc(Cl)ccc1O	/	0%	/	?	/	/
COC(=O)c1c(N)sc(C(=O)NCCc2ccccc2)c1C	?	14%	21µM*	-10%	-35%	-73%
Cc1ccc(-c2onc(C)c2C)cc1S(=O)(=O)NC1CCCCC1	6%[59 µM]	29%	/	4%	3%	/
Cc1ccc(-n2ncc3c(NCCc4ccccc4)ncnc32)cc1	12%[59 µM]	43%	/	4%	13%	/
O=C(CCNC(=O)c1ccc([N+](=O)[O-])cc1)Nc1nccs1	50µM*	45%	0%	-1%	-17%	12%
COc1ccc2c(c1)O/C(=C\c1sccc1C)C2=O	-4%	15%	0%	-19%	4%	45µM*
CCOC(=O)c1c(N)sc(C(=O)N(C)C)c1C	-29%[59 µM]	5%	-13%	5%	10%	15%
COc1ccc(/C(O)=C2/C(=O)C(=O)N(CCN(C)C)C2c2ccccc2)cc1Cl (centres undefined)	-48%[12.7 µM]	34%	-2%	-1%	?	2%
CN1C(=O)Cc2cc([S+](=O)([O-])N3CCN([S+](=O)([O-])c4c(F)cccc4F)CC3)ccc21	/	/	/	-27%	/	/
C/C(=C\C(=O)c1ccc(C)cc1)Nc1cccc(O)c1	50µM*	-21%	-4%	?	50µM*	-1%
COc1c(C)cccc1C(=O)NC(=S)Nc1ccccc1N1CCCC1	32µM*	-3%	-16%	50µM*	?	9%
CN1CCN(C(=S)NC(=O)/C=C/c2cccc3ccccc23)CC1	-4%	2%	-6%	?	-1%	1%
CC(C)CSc1nnc(-c2ccccc2)c(-c2ccccc2)n1	7%[59 µM]	54%	/	32%	30%	/
Nc1ccc(C2(c3ccc(N)cc3)OC(=O)c3ccccc32)cc1	9%	-2%	-9%	35µM*	-28%	4%
Cc1cc(OCC(=O)NCCCn2ccnc2)c2c(C)c(C)c(=O)oc2c1	9%	32%	-2%	-13%	-26%	18%
SMILES	G9a block	HP1b binding inh	PLK1 PBD inh	JMJD2A Tudor inh	BAZ2B inh	Sfp PPTase inh
CCCCn1c(SCC(=O)NC2CC2)nc2ccccc2c1=O	49%	18%	1%	0%	-2%	18%
N#Cc1cc2nc(O)c(O)nc2cc1[N+](=O)[O-]	1%[59 µM]	-19%	-21%	79µM*	6%	14%
S=c1[nH]nc(-c2ccccn2)n1/N=C/c1cccc2ccccc12	0.4µM*	?	27µM*	5.6µM*	28µM*	-12%
Cc1cc(C)c(NC(=O)CCCSc2nnc(N)s2)c(C)c1	50µM*	38%	-13%	-7%	-29%	14%
O=C(O)CSc1c2ccccc2cc2ccccc12	37%	34%	27µM*	?	-25%	7%
COc1ccc(CC(=O)NC2CC2)cc1OC	6%	56%	-6%	-22%	-1%	12%
COc1ccc(S(=O)(=O)Nc2cc3c4c(c2)C(C)C(=O)N4CCC3)cc1OC (centres undefined)	45µM*	9%	-10%	-14%	9%	/
CC(=O)Nc1nc(-c2ccc(-c3ccccc3)cc2)cs1	/	/	-1%	/	/	/
COc1ccc(S(=O)(=O)NCC2CCC(C(=O)NCc3ccco3)CC2)cc1 (centres undefined)	-4%	-17%	11µM*	-23%[11.4 µM]	6%	24%
CC(=O)NNc1nc(-c2ccccc2)cs1	?	11%	?	?	-35%	20µM*
Fc1ccc(C2=NN(c3ccccc3)C(c3ccco3)C2)cc1 (centres undefined)	472%	336%	-4%	218%	179%	-2%
COc1ccc(/C(O)=C2/C(=O)C(=O)N(CCCN(C)C)C2c2ccc(C)o2)cc1Cl (centres undefined)	45µM*	/	/	/	2%	89µM*
CCOc1cc(N2CCOCC2)c(OCC)cc1NC(=O)C(C)(C)C	-7%	45%	5%	-12%	/	7%
Cc1ccc(C)c(CN2CCSCC2)c1	/	-5%	-5%	7.1µM*	?	-16%
NC(=O)CC[C@H](NC(=O)c1ccc(F)cc1)C(=O)OCC(=O)Nc1c(F)c(F)c(F)c(F)c1F	?	40%	-1%	-7%	2%	17%
O=C(CCc1nc2ccccc2c(=O)[nH]1)Nc1nnc(SCc2ccccc2)s1	-40%	11%	2%	-8%	2%	/
CC(C)CN1CCCC2(CCN(C(=O)c3cccc(F)c3)CC2)C1	-19%[12.7 µM]	/	/	/	/	16%
